# From PubChem
# A selection: hits, their analogues and other compounds. The true share with any hit is near 9.4%.
# Pf growth 96h: P. falciparum growth inhibition at 96 hour, primary screen for plastid delayed-death inhibitors; Potency, µM (highest dose often 28.7 µM), for inactives: top-dose activity change, negative = inhibition, most hits filed as inhibitors; 6.9% of 320,000 active; P. falciparum luciferase reporter growth, 96 h; further: on the % scale 0 is the no-effect control and ±100 the full control effect
#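 P. falciparum expressing integrated firefly luciferase grown in erythrocytes (2% hematocrit, 0.05% parasitemia final) with compounds for 96 hours at 37 C, 5% CO2. Growth inhibition read as loss of luminescence after adding luciferase detection reagent.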
# SARS PLpro yeast: SARS-CoV PLP inhibition in yeast. Potency, µM (doses to about 32.9 µM), for inactives: at the highest dose activity, positive = growth rescue, usual class: activators. S. cerevisiae expressing SARS-CoV PLpro, growth rescue. 0.19% of 330,000 active. AID 485353; calls by dose curve; further: 0% is about no effect; nearly all actives have a fitted effect of over 55% in size
# Pf growth 48h: inhibits P. falciparum growth in the first generation, 48 h. 5.9% of 310,000 active. P. falciparum luciferase growth in erythrocytes, 48 h. AID 504832. Potency, µM (top dose mostly 28.7 µM), for the others: top-dose activity change, negative = inhibition, most hits filed as inhibitors; further: on the % scale 0 is the no-effect control and ±100 the full control effect
#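 A one-generation exposure of luciferase-tagged malaria parasites in RPMI 1640/Albumax erythrocyte culture, 37 C and 5% CO2. Inhibition is inferred from decreased luminescence after adding detection reagent.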
# AMA1 RON2 block: inhibitors of Plasmodium falciparum AMA1-RON2 interaction. AlphaScreen AMA1-biotinylated RON2 peptide binding. Potency, µM (titrated, usually from 58.2 µM), without a hit: at the highest dose activity change, negative = inhibition, hits mostly inhibitors. 0.2% of 360,000 active;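 further: 0% = vehicle wells and -100% = peptide control; nearly all actives have a fitted effect of over 45% in size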
#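 AMA1 (3D7) with his tag at 25 nM final met compounds first, then biotinylated RON2 peptide at 25 nM; detection used donor plus acceptor beads, 10 µg/mL apiece, read by AlphaScreen after 30 min at room temperature.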
# * hit, by the source's call; u = inconclusive; x = no result shown. Unless noted, the call rests on the fitted dose curve; in most records, active means well fitted curve in the direction sought with a large enough effect; inconclusive means small, poorly fitted or top-dose-only effect, or another doubt; inactive means no such curve, though single readings can be large; an effect the other way counts as inactive or inconclusive. Potency means the concentration at half of the fitted maximal effect.
SMILES,Pf growth 96h,SARS PLpro yeast,Pf growth 48h,AMA1 RON2 block
CCOc1ccc(N2C(=O)CC(N3CCN(c4ccc(C(=O)c5ccncc5)cc4)CC3)C2=O)cc1 (stereo not drawn),x,x,x,-0.9%
CCCOC(=O)C1=C(C)NC2=C(C(=O)CCC2)C1c1cc(OC)ccc1OC (stereo not drawn),4.7%,-2.5%,-14.9%,0.0%
CCOc1ccc(N=C2SC(C(=O)Nc3ccccc3C#N)C(N)=C2C(=O)Nc2ccc(Cl)cc2)cc1 (stereo not drawn),-16.4%,1.2%,u,80.5%
Cc1ccccc1OCC(O)Cn1c(SC(C)C)nc2c1c(=O)[nH]c(=O)n2C (stereo not drawn),10.4µM*,5.6%,u,-28.8%
CCNc1ccc(C(=O)Nc2ccc3nc(C)sc3c2)cc1[N+](=O)[O-],u,-27.9%,u,21.8%
CC(C)c1ccc(C2C3=C(CC(C)(C)CC3=O)NC3=C2C(=O)c2ccccc23)cc1 (stereo not drawn),6.57µM*,-4.1%,9.28µM*,u
O=S(=O)(Cc1cc(NCc2ccccc2)nc(-c2ccncc2)n1)c1ccccc1,u,-0.2%,u,32.3%
C/C(=N\NC(=O)c1cc(C)nc2ccccc12)c1ccncc1,-12.0%,-2.6%,5.1%,64.4%
O=C(Nc1nnc(-c2ccccc2)o1)NC1CCCCC1,3.7µM*,4.0%,11.7µM*,50.8%
CCN(Cc1ccncc1)Cc1c(O)ccc2cc(Br)ccc12,6.57µM*,1.8%,5.86µM*,15.7%
COC(=O)c1cc2oc(C)cc2n1CC(=O)N1CCCc2ccccc21,6.57µM*,2.9%,u,-13.2%
CCOC(=O)/C(=N\NC(=O)c1ccccc1)c1ccccc1,-38.3%,-1.6%,x,3.3%
Cc1cccc(C(=O)NC2CC(C)(C)NC(C)(C)C2)c1,x,-3.9%,8.7%,4.1%
C=CCOc1cccc(/C=N/NC(=O)CN(c2cc(Cl)ccc2OC)S(=O)(=O)c2ccc(C)c([N+](=O)[O-])c2)c1,1.17µM*,-9.7%,u,u
CCCCn1c2c(c(=N)c3ccccc31)CCC2,u,-1.0%,0.415µM*,-24.4%
CC(=O)c1ccc(OC(=O)COc2ccccc2Cl)cc1,18.5%,-2.1%,232.9%,0.1%
CCOC(=O)c1[nH]c(C)c(CN(CCc2ccccc2)C(=O)CCC(=O)O)c1C,4.15µM*,-0.1%,-35.4%,-9.5%
CCCCN(CCCC)/C(N)=N/c1nc(C)cc(C)n1,u,-1.1%,-18.5%,-10.3%
CC(C)(C)C1CCC2(CC1)SCC(=O)N2c1ccccc1 (stereo not drawn),95.0%,-0.9%,11.7µM*,4.5%
COc1cccc2sc(N(CCCN(C)C)C(=O)c3ccc(S(=O)(=O)N4CCCc5ccccc54)cc3)nc12,u,-6.9%,10.4µM*,-11.8%
Cc1ccc(S(=O)(=O)N2CCN(C(=O)N3CCCCC3)CC2)c(C)c1,x,x,x,7.4%
COc1cc(NC(=O)CSc2ccc(-c3ccco3)nn2)cc(OC)c1,10.4µM*,-2.7%,-5.4%,0.3%
CCN(CC)c1ccc(CNc2nnnn2C)cc1,u,-6.3%,-0.9%,14.1%
COc1ccc(C(=O)N/C=C/n2cnc3cc(C(F)(F)F)ccc32)cc1,-8.3%,0.5%,-13.9%,1.0%
COc1nc(Nc2nc3ccccc3c(=O)[nH]2)nc2ccc(C)cc12,u,-0.3%,2.62µM*,11.8%
SMILES,Pf growth 96h,SARS PLpro yeast,Pf growth 48h,AMA1 RON2 block
C=CCN(CC=C)S(=O)(=O)c1ccc(NC(=S)NC(=O)c2ccc(-c3ccccc3)cc2)cc1,x,0.3%,1.47µM*,32.8%
Cc1ccc(/C=C2\SC(=S)N(CCCC(=O)Nc3ccccn3)C2=O)cc1,10.4µM*,2.6%,u,-0.9%
CCOCCCNC(=O)C(NC(=O)CNC(C)=O)c1ccc(C)cc1 (stereo not drawn),9.28µM*,1.8%,6.9%,5.6%
CC(C)c1ccccc1-n1c(SCC(=O)N2CCc3ccccc3C2)nc2ccccc2c1=O,5.86µM*,27.8%,1.47µM*,-5.2%
CCOC(=O)c1[nH]c(C)c(C(=O)NCc2ccco2)c1C,2.9%,-8.8%,16.7%,-6.5%
CCCc1c(C(=O)N/N=C(\C)c2ccc3c(c2)OCO3)nnn1-c1nonc1N,x,x,x,-2.2%
COc1cc(C(=O)OCC(=O)N(C)Cc2ccccc2)cc(OC)c1OC,u,14.6%,u,2.6%
Cc1ccc(Nc2cc(=O)[nH]c(=O)[nH]2)cc1C,26.0%,1.5%,u,0.9%
O=C(Nc1nc(-c2ccccn2)cs1)c1ccc([N+](=O)[O-])o1,2.33µM*,-3.0%,2.94µM*,2.3%
